Screening data deposited in PubChem BioAssay by National Center for Advancing Translational Sciences (NCATS).
Pf growth 96h: inhibits malaria parasite growth, 96 h; P. falciparum luciferase reporter growth, 96 h; Potency, µM (highest dose often 28.7 µM), without a hit: at the highest dose activity change, negative = inhibition, usual class: inhibitors; 320,000 compounds, 6.9% hits; AID 504834; also: % is scaled to controls: 0 for no effect and ±100 for the full control effect
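Delayed-death screen, second-generation endpoint: infected erythrocytes, 2% hematocrit, 0.05% parasitemia final; 96 hours at 37 C, 5% CO2; luciferase detection reagent; luminescence decrease equals reduced growth.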
AmpC no deterg: AmpC beta-lactamase inhibition without detergent; P00811; AmpC nitrocefin hydrolysis, absorbance 480 nm, 0.0001% Triton; Potency, µM (series often up to 57.1 µM), without a hit: at the highest dose activity change, negative = inhibition, hits mostly inhibitors; 330,000 compounds, 0.52% hits; AID 485341;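 also: plate controls were no compound for no effect and no enzyme for full effect; nearly all actives have a fitted effect of over 20% in size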
Target sequence (P00811 whole entry, looked up): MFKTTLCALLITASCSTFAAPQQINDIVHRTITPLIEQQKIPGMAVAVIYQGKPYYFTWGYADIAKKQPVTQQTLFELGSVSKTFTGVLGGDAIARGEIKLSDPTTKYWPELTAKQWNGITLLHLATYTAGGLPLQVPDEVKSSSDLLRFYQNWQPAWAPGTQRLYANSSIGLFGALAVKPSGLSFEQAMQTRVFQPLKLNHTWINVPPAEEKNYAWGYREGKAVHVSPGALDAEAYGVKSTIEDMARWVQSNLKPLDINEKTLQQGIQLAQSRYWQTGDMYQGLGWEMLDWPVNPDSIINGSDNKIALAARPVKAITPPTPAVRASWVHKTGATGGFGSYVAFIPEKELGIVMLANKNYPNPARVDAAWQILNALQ
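20 mM phosphate pH 7.0 + 0.01% (detergent screen) or 0.0001% Triton X-100; 5.3 nM AmpC reagent; cpd preinc 15 min RT; nitrocefin (800 uM stock) to start; A480 q20 s × 4 min; Activity was normalised to no-enzyme and no-compound control wells.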
Sm TGR block: inhibitors of Schistosoma mansoni thioredoxin glutathione reductase; Q962Y6; purified TGR, DTNB reduction, TNB absorbance 405 nm; Potency, µM (doses to about 114 µM), for the others: at the highest dose activity change, negative = inhibition, actives largely listed as inhibitors; 360,000 compounds, 3% hits; also: % is scaled to controls: 0 for no effect and ±100 for the full control effect; nearly all actives have a fitted effect of over 60% in size
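TGR 20 nM + NADPH 100 uM (dispensed conc.), cpd preinc 15 min RT; start with NADPH (500 uM addition) then DTNB (15 mM addition). Kinetic TNB absorbance, 405 nm filter. Four-parameter Hill fit across titration.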
Pf growth 48h: P. falciparum growth inhibition at 48 hours (one generation) | P. falciparum luciferase growth in erythrocytes, 48 h | Potency, µM (titrated, usually from 28.7 µM), for the others: at the top dose activity change, negative = inhibition, most hits filed as inhibitors | 310,000 compounds, 5.9% hits; also: % is scaled to controls: 0 for no effect and ±100 for the full control effect
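Luciferase-expressing P. falciparum in infected erythrocytes (2% hematocrit, 0.1% parasitemia final) in RPMI 1640/0.5% Albumax were exposed to compound for 48 hours at 37 C, 5% CO2; growth read as luminescence.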
SARS PLP yeast: inhibitors of SARS-CoV papain-like protease in yeast | Potency, µM (top dose mostly 32.9 µM), without a hit: at the highest dose activity, positive = growth rescue, actives largely listed as activators | 330,000 compounds, 0.19% hits | AID 485353 | S. cerevisiae expressing SARS-CoV PLpro, growth rescue; calls by dose curve; also: 0% is about no effect; nearly all actives have a fitted effect of over 55% in size
AmpC detergent: AmpC beta-lactamase inhibition with detergent present; Potency, µM (doses to about 114 µM), without a hit: top-dose activity change, negative = inhibition, actives largely listed as inhibitors; AmpC hydrolysis of nitrocefin, absorbance 480 nm, 0.01% Triton; AID 485294; 370,000 compounds, 0.041% hits;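 also: 0% = no-compound wells and -100% = no-enzyme wells; nearly all actives have a fitted effect of over 25% in size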
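20 mM phosphate pH 7.0 + 0.01% (detergent screen) or 0.0001% Triton X-100; 5.3 nM AmpC reagent; cpd preinc 15 min RT; nitrocefin (800 uM stock) to start; A480 q20 s × 4 min; Activity was normalised to no-enzyme and no-compound control wells.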
Active calls of the source: *; i = inactive; ? = inconclusive; nt = not tested or not shown; [ ] = remark or other dose. Only some compounds are listed: those with a hit (about 12% of all), similar ones and a draw of the others. Unless noted, calls follow the shape of the dose curve; as a rule, active = well fitted curve in the direction sought with a large enough effect; inconclusive = small, poorly fitted or top-dose-only effect, or another doubt; inactive = no such curve, though single readings can be large; an effect the other way counts as inactive or inconclusive. Potency is read from the fitted curve at half-maximal effect.

SMILES	Pf growth 96h	AmpC no deterg	Sm TGR block	Pf growth 48h	SARS PLP yeast	AmpC detergent
COc1ccc(C(CC(=O)N2CCOCC2)c2c(OC)cc(OC)c3c(-c4ccccc4)cc(=O)oc23)cc1 (centres undefined)	?	203%	-3%	10µM*	0%	-1%
COc1ccc(CN2C(=O)C(O)(CC(=O)c3ccc4c(c3)OCO4)c3ccccc32)cc1OC (centres undefined)	5.9µM*	16%	0%	nt	2%	-7%
O=C(NCC1CCCN(Cc2ccccc2F)C1)c1cccc(C(F)(F)F)c1 (centres undefined)	12µM*	21%	-3%	-5%	0%	5%
N#CC1=C(N)Oc2n[nH]c(-c3ccccc3)c2C1c1ccncc1 (centres undefined)	-1%	-22%	2%	-15%	0%	?
COc1ccc(C(=O)NCCn2cc(SCC(=O)NCC3CCCO3)c3ccccc32)cc1OC (centres undefined)	6.6µM*	52%	-24%	8.3µM*	-2%	-4%
Cc1cc(=O)oc2c3c(cc(OCC(=O)NCc4ccccc4)c12)OC(C)(C)CC3	12µM*	30%	2%	?	-3%	-10%
Cc1ccccc1Cn1c(SCc2ccc(C(=O)NCc3cccs3)cc2)nc2ccncc21	nt	nt	27%	nt	nt	16%
O=c1[nH]c2ccc(NC(=S)Nc3ccc(Cl)cc3Cl)cc2[nH]1	nt	-21%	11µM*	-1%	-1%	-4%
O=C(C[N+]1(CC#Cc2ccccc2)CCOCC1)c1ccccc1	-11%	-15%	-30%	13µM*	1%	-10%
Cc1cccc(N2CCN(CC(=O)N(C3CCCC3)C3CCS(=O)(=O)C3)CC2)c1C (centres undefined)	?	142%	-20%	10µM*	6%	5%
COCCN(Cc1nc(C(c2ccccc2)c2ccccc2)no1)C(C)C	?	77%	-26%	-21%	-5%	2%
CCOc1ccccc1NC(=O)c1cc(S(=O)(=O)NCc2ccco2)ccc1F	51%	-44%	32µM*	-30%	1%	0%
CN(C)c1cccc(C(=O)N(C)C2CCCN(Cc3ccccc3F)C2)c1 (centres undefined)	4.1µM*	12%	-23%	?	-1%	0%
CC(C)(C)C(=O)OC1=CN(Cc2ccccc2)S(=O)(=O)c2ccccc21	nt	nt	6%	nt	nt	22%
CNC(CC(=O)c1ccc([N+](=O)[O-])cc1)C(Cl)(Cl)Cl (centres undefined)	i	-18%	0.45µM*	36%	-107%	-12%
Cc1cccc(CS(=O)(=O)Cc2ccc(C(=O)NCc3cccnc3)o2)c1	1.9µM*	-7%	?	-2%	10%	-13%
CN1CCC(OC(=O)c2ccccc2)CC1	-19%	-17%	5%	-2%	1%	11%
CCOc1ccc(NC(=O)CN(C)C(=O)C2CC(=O)N(Cc3ccco3)C2)cc1OCC (centres undefined)	?	0%	45µM*	?	0%	?
CC(=O)N1CCc2c(sc3c2c(=O)n(-c2ccccc2)c(=O)n3CC(=O)Nc2ccccc2C)C1	nt	nt	-4%	nt	nt	-3%
O=C(NNC(=O)c1cccc(S(=O)(=O)N2CCc3ccccc32)c1)c1ccccc1	-3%	-55%	-18%	2%	3%	2%
CSc1nc(NC(C)=O)nc(C)c1Cl	3%	-8%	-1%	4%	0%	-15%
COc1ccc2c(c1)c1c(c(=O)n(CCc3ccccc3)c(=O)n1Cc1ccc(Cl)cc1)n2C	nt	nt	-5%	nt	nt	2%
COc1ccc(Cn2nnnc2CN2CCOCC2)cc1	13µM*	-9%	0%	-4%	-12%	-7%
O=[N+]([O-])c1ccc(O)c2cccnc12	47%[5.75 µM]	-20%	-5%	2%	0%	3%
CCOC(=O)/C(C#N)=C/c1c(N2CCN(Cc3ccc4c(c3)OCO4)CC2)nc2c(C)cccn2c1=O	?	-15%	1%	3.7µM*	2%	-4%
Cc1ccc(CNC(=O)Nc2ccc(OC(F)(F)F)cc2)n1C	6%	1%	?	-18%	0%	-14%
